Data reported in PubChem BioAssay (Tox21).
Results filed as inconclusive are left out. Active and inactive are the calls of the source. Unless noted, the call rests on the fitted dose curve; in most records, active means well fitted curve in the direction sought with a large enough effect in the repeat runs; inconclusive means weak or mixed curves; inactive means no such curve, though single readings can be large; an effect the other way counts as inactive or inconclusive.

Assays:
[1] = qHTS assay for small molecule agonists of the p53 signaling pathway (AID 651631; calls by dose curve; further: nearly all actives have a fitted effect of over 15% in size)
Summary of the method: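 We treat p53RE-bla HCT-116 cells with compounds for 16 h at 37 °C, add LiveBLAzer B/G FRET substrate for 2 h at room temperature, and measure fluorescence intensity.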

[2] = qHTS assay for small molecules that induce genotoxicity in human embryonic kidney cells expressing luciferase-tagged ATAD5 (AID 651632); further: nearly all actives have a fitted effect of over 15% in size
Summary of the method: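 Genotoxicity read-out via ATAD5-luciferase: HEK293T cells, 16 hr compound incubation at 37C, Amplite detection.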

[3] = qHTS assay for small molecule agonists of the p53 signaling pathway - cell viability (AID 651633; calls by dose curve;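 further: p53RE-bla HCT reporter cells with a stable beta-lactamase p53 reporter; series mostly up to about 83 µM; nearly all actives have a fitted effect of over 30% in size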)
Summary of the method: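 p53RE-bla cells were treated with compound for 16 hours at 37 C. Cytotoxicity was then measured as CellTiter-Glo luminescence after 30 min at room temperature.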

[4] = qHTS assay for small molecules that induce genotoxicity in human embryonic kidney cells expressing luciferase-tagged ATAD5 - cell viability (AID 651634; calls by dose curve; further: nearly all actives have a fitted effect of over 25% in size)
Summary of the method: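 Live-cell protease activity (CellTiter-Fluor, fluorescence) indicates viability. HEK293T cells with luciferase-tagged ATAD5; 15.5 hr compound treatment at 37C.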

[5] = qHTS assay for small molecule disruptors of the mitochondrial membrane potential - cell viability (AID 720634; calls by dose curve;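 further: human HepG2 liver cancer cells; series mostly up to about 83 µM; nearly all actives have a fitted effect of over 20% in size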)
Summary of the method: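 Human hepatoma HepG2 cells were treated for 1 hr with test chemicals, then given m-MPI dye and CellTiter-Glo. Cell viability reflects luminescence proportional to cellular ATP.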

[6] = qHTS assay for small molecule disruptors of the mitochondrial membrane potential (AID 720635)
Summary of the method: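 HepG2 cells exposed to compound 1 hr at 37C, then Mito-MPS dye 30 min. Ratio read of aggregate (540/590 nm) versus monomer (490/535 nm) fluorescence.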

[7] = qHTS assay to test for compound auto fluorescence at 590 nm (red) in HepG2 cells (AID 720674)
Summary of the method: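 HepG2 cells, 2,000 per well in MEM with 10% FBS, attached overnight at 37 C, then got 23 nL compound or DMSO. After 1 hr at 37 C, 5% CO2, red fluorescence was read at 540/590 nm against Rose Bengal sodium as reference.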

[8] = qHTS assay to test for compound auto fluorescence at 460 nm (blue) in HEK293 cells (AID 720678)
Summary of the method: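 HEK293 cells (2,000 per well, medium with 10% dialyzed FBS) attached for 4-5 hr at 37C, then received compound and stood overnight at 37C, 5% CO2. Blue fluorescence was read at Ex/Em 405/460 nm and expressed relative to triamterene.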

[9] = qHTS assay to test for compound auto fluorescence at 590 nm (red) in HEK293 cells (AID 720679)
Summary of the method: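 HEK293 cells (2,000/well, medium with 10% dialyzed FBS) attached for 4-5 hr at 37C, received 23 nL compound and were incubated overnight at 37C, 5% CO2. Red fluorescence was then read at 540/590nm Ex/Em, referenced to Rose Bengal sodium.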

[10] = qHTS assay to test for compound auto fluorescence at 535 nm (green) in HEK293 cells (AID 720680)
[11] = qHTS assay to test for compound auto fluorescence at 460 nm (blue) in HEK293 cell free culture (AID 720681)
Summary of the method: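 Compounds were added to cell-free DMEM with 10% FBS and fluorescence read directly. The blue channel used 405 nm excitation and 460 nm emission, with triamterene as the reference fluorophore.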

[12] = qHTS assay to test for compound auto fluorescence at 535 nm (green) in HEK293 cell free culture (AID 720682)
Summary of the method: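 Green-channel intensity (Ex/Em 485/535 nm) was recorded from compound-treated wells containing only DMEM with 10% FBS. Fluorescein provided the equivalency standard.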

[13] = qHTS assay to test for compound auto fluorescence at 590 nm (red) in HEK293 cell free culture (AID 720683)
Summary of the method: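 Cell-free wells of DMEM with 10% FBS received compound, and intrinsic fluorescence was read at excitation/emission 540/590 nm. Values expressed as equivalence to Rose Bengal sodium.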

[14] = qHTS assay to test for compound auto fluorescence at 590 nm (red) in HepG2 cell free culture (AID 720684)
Summary of the method: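 Compound was pinned into wells holding MEM with 10% FBS and no cells, and red fluorescence was read at Ex/Em 540/590 nm. Signal is expressed as auto fluorescence equivalency relative to Rose Bengal sodium.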

[15] = qHTS assay to test for compound auto fluorescence at 460 nm (blue) in HepG2 cell free culture (AID 720685)
Summary of the method: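 Compound (23 nL) or DMSO pinned into cell-free MEM with 10% FBS; blue fluorescence read at 405/460 nm excitation/emission, expressed as auto-fluorescence equivalency to triamterene.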

[16] = qHTS assay to test for compound auto fluorescence at 535 nm (green) in HepG2 cell free culture (AID 720686)
[17] = qHTS assay to test for compound auto fluorescence at 460 nm (blue) in HepG2 cells (AID 720687)
Summary of the method: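 HepG2 cells in MEM with 10% FBS, attached overnight at 37 C, were exposed to compound or DMSO for 1 hr at 37 C, 5% CO2. Blue fluorescence was read at 405/460 nm, with triamterene as reference fluorophore.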

[18] = target: Glucocorticoid receptor (Homo sapiens) (UniProt P04150); test: qHTS assay to identify small molecule agonists of the glucocorticoid receptor (GR) signaling pathway (AID 720691; active means well fitted activation curve with a large enough effect in the signal ratio in the repeat runs, not every such curve was filed as active; the % refers to the signal ratio)
Chain of Glucocorticoid receptor (Homo sapiens) (P04150 whole entry, looked up): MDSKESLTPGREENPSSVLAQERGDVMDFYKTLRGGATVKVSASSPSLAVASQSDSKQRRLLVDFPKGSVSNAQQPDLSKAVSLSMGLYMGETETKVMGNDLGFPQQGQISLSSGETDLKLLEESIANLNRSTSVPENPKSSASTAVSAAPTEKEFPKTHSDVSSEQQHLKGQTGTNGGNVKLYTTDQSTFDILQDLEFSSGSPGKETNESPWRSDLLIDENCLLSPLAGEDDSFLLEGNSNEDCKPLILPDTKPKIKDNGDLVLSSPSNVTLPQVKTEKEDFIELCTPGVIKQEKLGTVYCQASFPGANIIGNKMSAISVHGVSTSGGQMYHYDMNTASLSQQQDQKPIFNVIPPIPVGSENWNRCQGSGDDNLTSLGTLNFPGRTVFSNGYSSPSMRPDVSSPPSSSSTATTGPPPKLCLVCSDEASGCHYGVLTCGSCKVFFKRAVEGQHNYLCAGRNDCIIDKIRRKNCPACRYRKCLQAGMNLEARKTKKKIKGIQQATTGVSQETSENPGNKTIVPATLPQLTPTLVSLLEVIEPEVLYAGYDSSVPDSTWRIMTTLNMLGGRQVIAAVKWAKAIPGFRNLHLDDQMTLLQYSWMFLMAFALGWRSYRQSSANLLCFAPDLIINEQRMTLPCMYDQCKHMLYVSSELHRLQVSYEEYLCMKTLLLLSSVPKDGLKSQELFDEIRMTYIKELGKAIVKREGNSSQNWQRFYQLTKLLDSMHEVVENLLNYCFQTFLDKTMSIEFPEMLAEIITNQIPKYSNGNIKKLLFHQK
Summary of the method: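 Beta-lactamase reporter activity, read as fluorescence intensity, was measured in GR-bla HeLa cells exposed to compounds for 18 h at 37 C and then loaded with LiveBLAzer B/G FRET substrate for 2 h at room temperature.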

[19] = target: Glucocorticoid receptor (Homo sapiens) (UniProt P04150); test: qHTS assay to identify small molecule antagonists of the glucocorticoid receptor (GR) signaling pathway (AID 720692; active means well fitted inhibition curve with a large enough effect in the signal ratio in the repeat runs, not every such curve was filed as active; the % refers to the signal ratio)
Summary of the method: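 Fluorescence from cleaved LiveBLAzer B/G FRET substrate reports GRE-driven beta-lactamase in HeLa cells; compounds are tested against 5 nM dexamethasone (final) over 18 h at 37 C, substrate incubation 2 h at room temperature.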

[20] = qHTS assay to test for compound auto fluorescence at 535 nm (green) in HepG2 cells (AID 720675)

Measured: Potency

NCCc1ccc(O)cc1
not listed: [20]
inactive: all other assays above

BrCCBr
not listed: [19] | [20]
inactive: all other assays above

O=[N+]([O-])c1ccccc1
not listed: [12] | [19] | [20]
inactive: all other assays above

NCC(O)c1ccc(O)cc1 (stereo not drawn)
not listed: [12] | [18] | [19] | [20]
inactive: all other assays above

CN(C)N=O
not listed: [19]
inactive: all other assays above

CCC[N+](=O)[O-]
not listed: [18] | [19]
inactive: all other assays above

CC1OC(C)OC(C)O1 (stereo not drawn)
not listed: [18] | [19]
inactive: all other assays above

c1ccc2c(c1)oc1ccccc12
not listed: [19] | [20]
inactive: all other assays above
